We go through 15 compounds from PubChem BioAssay (NCI).

Compounds without any hit were thinned out: in the full panel of roughly 83,000, 20% have a hit.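 A percent growth of 40 corresponds to 60% growth inhibition; 0 means no net growth; -100 means all cells died. Active threshold: below 10.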 Values without a mark were called inactive. Activity calls are given as the source filed them.

Holding throughout (assay): NCI-60 one-dose screen, 48 h (100 = growth as untreated, 0 = no growth, -100 = all killed)
One assay concerns HCT-15 colon. The settings on record: 10 µM.
Another assay relates to HT29 colon. As to conditions: 10 µM.
Another assay deals with SNB-75 CNS. As to conditions: 10 µM.
Another assay deals with SNB-19 CNS. The settings on record: 10 µM.
A further assay concerns U251 CNS. As to conditions: 10 µM.
In a further assay the test system is PC-3 prostate. As to conditions: 10 µM.
A further assay deals with SK-MEL-5 melanoma. As to conditions: 10 µM.
Another assay concerns UACC-62 melanoma. The settings on record: 10 µM unless noted.
In a further assay the test system is LOX IMVI melanoma. The settings on record: 10 µM.
The subject of a further assay is SK-MEL-28 melanoma. As to conditions: 10 µM.

As to `Cc1cc(O)ccc1O`, the growth in the assay with HCT-15 colon was 108%; in the assay with HT29 colon it was 114%; in the assay on SNB-75 CNS, 114%; in the assay with SNB-19 CNS it was 112%; with U251 CNS, 107%; in the assay on PC-3 prostate, 97.7%. The growth is 88.6% in the assay on SK-MEL-5 melanoma, 80.8% with UACC-62 melanoma, 92.5% in the assay with LOX IMVI melanoma and 108% in the assay with SK-MEL-28 melanoma.
As for `CCOC(=O)C1OC1c1ccccc1` (stereo not given), the growth with HCT-15 colon was 103%; with HT29 colon, 112%; with SNB-75 CNS, 92%; with SNB-19 CNS, 103%; in the assay on U251 CNS, 98.7%; with PC-3 prostate, 98.8%. The growth with SK-MEL-5 melanoma is 99.6%; in the assay on UACC-62 melanoma, 101%; in the assay with LOX IMVI melanoma, 101%; in the assay on SK-MEL-28 melanoma, 110%.
Consider `Nc1nc(N)c(N=Nc2ccc(C(=O)O)cc2)c(N)n1`, for which the growth was 109% in the assay on HCT-15 colon; 105% with HT29 colon; 103% with SNB-75 CNS; 95.1% in the assay with SNB-19 CNS; 103% with U251 CNS; 101% with PC-3 prostate. For the same compound, the growth was 100% in the assay with SK-MEL-5 melanoma, 94.4% in the assay on UACC-62 melanoma, 101% in the assay on LOX IMVI melanoma and 103% in the assay on SK-MEL-28 melanoma.
As for `Cc1cccc([N+](=O)[O-])c1Cl`, the growth was 99.6% in the assay with HCT-15 colon; 112% in the assay with HT29 colon; 95.2% in the assay with SNB-75 CNS; 106% in the assay with SNB-19 CNS; 102% in the assay with U251 CNS; 102% with PC-3 prostate. Moreover, the growth in the assay on SK-MEL-5 melanoma was 98.8%; with UACC-62 melanoma, 105%; in the assay with LOX IMVI melanoma, 101%; in the assay with SK-MEL-28 melanoma, 107%.
Turning to `CCCCC(=O)c1ccc(OC)cc1`, the growth was 91.3% with HCT-15 colon; 107% in the assay with HT29 colon; 101% in the assay on SNB-75 CNS; 104% in the assay on SNB-19 CNS; 97.9% in the assay with U251 CNS; 110% in the assay on PC-3 prostate. The growth in the assay with SK-MEL-5 melanoma is 96.5%; in the assay with UACC-62 melanoma, 111%; in the assay on LOX IMVI melanoma, 102%; in the assay on SK-MEL-28 melanoma it was 111%.
Regarding `COC(=O)c1ccccc1Br`, the growth is 99.6% in the assay with HCT-15 colon; 110% in the assay with HT29 colon; 80.5% with SNB-75 CNS; 96.4% with SNB-19 CNS; 106% with U251 CNS; 80% in the assay with PC-3 prostate. Moreover, the growth in the assay with SK-MEL-5 melanoma is 107%; in the assay on UACC-62 melanoma it was 94.4%; with LOX IMVI melanoma it was 98.4%; with SK-MEL-28 melanoma, 159%.
`Cc1cc(C)c(N)c(S(=O)(=O)O)c1`: the growth in the assay on HCT-15 colon is 100%; in the assay on HT29 colon it was 103%; with SNB-75 CNS, 101%; in the assay with SNB-19 CNS it was 96.5%; in the assay on U251 CNS it was 98.2%; with PC-3 prostate, 96.6%. In addition, the growth in the assay with SK-MEL-5 melanoma was 98.7%; in the assay on UACC-62 melanoma it was 93.1%; in the assay with LOX IMVI melanoma, 93.9%; in the assay on SK-MEL-28 melanoma it was 132%.
Turning to `Cc1ccccc1N=C(c1ccccc1)C1C(=O)c2ccccc2C1=O`, the growth with HCT-15 colon was 58.7%; with HT29 colon, 75.9%; in the assay on SNB-75 CNS, 90%; with SNB-19 CNS it was 97.1%; in the assay with U251 CNS, 87.7%; in the assay on PC-3 prostate, 59.8%. The growth was -0.209% (active) with SK-MEL-5 melanoma, 63.1% in the assay with UACC-62 melanoma, 85.9% in the assay on LOX IMVI melanoma and 89.4% with SK-MEL-28 melanoma.
On to `O=C(c1ccc(Cl)cc1)c1ccccc1Cl`, for which the growth was 95.8% with HCT-15 colon; 101% in the assay with HT29 colon; 100% in the assay on SNB-75 CNS; 85.1% in the assay with SNB-19 CNS; 98.3% in the assay on U251 CNS; 93.4% in the assay on PC-3 prostate. Further, the growth in the assay on SK-MEL-5 melanoma is 94.5%; in the assay on UACC-62 melanoma, 87.7%; with LOX IMVI melanoma it was 96.2%; with SK-MEL-28 melanoma it was 129%.
Turning to `COC(=O)c1cccc(Br)c1`, the growth in the assay with HCT-15 colon is 101%; with HT29 colon, 115%; in the assay on SNB-75 CNS it was 96.5%; in the assay on SNB-19 CNS, 107%; in the assay on U251 CNS, 109%; in the assay on PC-3 prostate, 86.4%. Moreover, the growth was 106% with SK-MEL-5 melanoma, 97.2% with UACC-62 melanoma, 108% in the assay with LOX IMVI melanoma and 118% in the assay with SK-MEL-28 melanoma.
As for `CC(=O)Cc1ccc(-c2ccccc2)cc1`, the growth is 103% with HCT-15 colon; 111% in the assay on HT29 colon; 98.5% with SNB-75 CNS; 101% in the assay on SNB-19 CNS; 98.3% with U251 CNS; 97.1% in the assay with PC-3 prostate. Also, the growth in the assay on SK-MEL-5 melanoma was 98.7%; in the assay on UACC-62 melanoma it was 87.5%; in the assay on LOX IMVI melanoma, 100%; in the assay with SK-MEL-28 melanoma, 114%.
Take `CC1=CC(C)(C)NC(=S)N1c1ccc(S(=O)(=O)O)c2cccc(S(=O)(=O)O)c12`: the growth with HCT-15 colon is 105%; in the assay with HT29 colon it was 133%; with SNB-75 CNS it was 90.5%; with SNB-19 CNS, 109%; in the assay with U251 CNS, 113%; with PC-3 prostate, 92.5%. In addition, the growth in the assay on SK-MEL-5 melanoma is 101%; in the assay with UACC-62 melanoma, 97.5%; in the assay on LOX IMVI melanoma, 107%; in the assay on SK-MEL-28 melanoma, 112%.
As for `O=S(=O)(O)c1ccc(Cl)c(Cl)c1`, the growth in the assay with HCT-15 colon is 107%; in the assay on HT29 colon it was 109%; in the assay with SNB-75 CNS, 91.6%; with SNB-19 CNS it was 101%; in the assay with U251 CNS it was 105%; in the assay with PC-3 prostate, 94.1%. Further, the growth is 107% in the assay on SK-MEL-5 melanoma, 99% in the assay on UACC-62 melanoma, 91.8% in the assay on LOX IMVI melanoma and 112% in the assay on SK-MEL-28 melanoma.
For the compound `O=C(/C(=N/O)c1ccccc1)c1ccccc1`, the growth in the assay on HCT-15 colon is 96.8%; in the assay on HT29 colon, 117%; with SNB-75 CNS, 85.4%; in the assay with SNB-19 CNS, 100%; with U251 CNS, 94.6%; in the assay with PC-3 prostate it was 94.9%. Also, the growth in the assay on SK-MEL-5 melanoma was 97.4%; in the assay on UACC-62 melanoma, 88.3%; in the assay on LOX IMVI melanoma it was 105%; in the assay with SK-MEL-28 melanoma, 105%.
For `CCCCNC1(C#N)CCN(Cc2ccccc2)CC1`, the growth was 108% in the assay on HCT-15 colon; 106% in the assay on HT29 colon; 84.2% with SNB-75 CNS; 91.1% in the assay with SNB-19 CNS; 101% in the assay on U251 CNS; 96.1% in the assay with PC-3 prostate. Moreover, the growth in the assay with SK-MEL-5 melanoma is 107%; in the assay with UACC-62 melanoma, 95%; in the assay on LOX IMVI melanoma, 99.7%; in the assay with SK-MEL-28 melanoma it was 102%.
